Assay results reported in PubChem BioAssay (NCI).
This is part of a sample that, as a whole, favours compounds with a hit. Of some 79,000 tested, about 15% had one in any assay. Values without a mark were called inactive. Calls of active or inactive are those of the source. Rule as the data show it: active = growth inhibition above about 70%; inactive = the rest.

Legend:
[1] = NCI Yeast Anticancer Drug Screen. Data for the rad50 strain (AID 155);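 also: 0% = growth of vehicle-only cultures of the same strain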; settings: S. cerevisiae rad50 strain growth inhibition, active compounds read high
In short: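 Yeast carrying a defined DNA repair defect were exposed to test compounds, and growth was compared with vehicle-treated controls to give percent inhibition.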

[2] = NCI Yeast Anticancer Drug Screen. Data for the mec2-1 strain (AID 157); settings: S. cerevisiae mec2-1 strain, active compounds read high
In short: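 Compounds were applied to mec2-1 yeast cells. Their growth was then compared with that of vehicle-treated cultures to give growth inhibition.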

[3] = NCI Yeast Anticancer Drug Screen. Data for the sgs1 mgt1 strain (AID 161);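 also: 0% = growth of cultures given vehicle only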; settings: S. cerevisiae sgs1 mgt1 strain, active compounds read high
In short: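 Yeast cells carrying a defined DNA-repair defect were exposed to test compounds. Growth inhibition was measured relative to vehicle-treated controls.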

[4] = NCI Yeast Anticancer Drug Screen. Data for the cln2 rad14 strain (AID 165);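 also: 0% = growth equal to vehicle treated cultures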; settings: S. cerevisiae cln2 rad14 strain, active compounds read high
In short: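 Strain: cln2 rad14 yeast, altered in cell cycle control and DNA damage repair. Read-out: growth inhibition vs vehicle.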

[5] = NCI Yeast Anticancer Drug Screen. Data for the bub3 strain (AID 167); settings: S. cerevisiae bub3 mutant strain, active compounds read high
In short: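 Compounds were applied to a genetically altered yeast strain carrying a cell-cycle control defect. Growth inhibition was scored against vehicle-treated controls.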

[6] = NCI Yeast Anticancer Drug Screen. Data for the mlh1 rad18 strain (AID 175); settings: S. cerevisiae mlh1 rad18 strain growth inhibition, active compounds read high
In short: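 A repair-deficient yeast strain is exposed to test compound, and growth is scored relative to vehicle-treated controls.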

[7] = at 5.0 µM (retest, dose inferred, filed as 0.5)
[8] = at 50.0 µM (retest, dose inferred, filed as 5.0)

| SMILES | growth inhibition [1, 7] | growth inhibition [1, 8] | growth inhibition ([1]; at 50.0 µM) | growth inhibition [2, 7] | growth inhibition [2, 8] | growth inhibition ([2]; at 50.0 µM) | growth inhibition [3, 7] | growth inhibition [3, 8] | growth inhibition ([3]; at 50.0 µM) | growth inhibition [4, 7] | growth inhibition [4, 8] | growth inhibition ([4]; at 50.0 µM) | growth inhibition [5, 7] | growth inhibition [5, 8] | growth inhibition ([5]; at 50.0 µM) | growth inhibition [6, 7] | growth inhibition [6, 8] | growth inhibition ([6]; at 50.0 µM) |
| --- | --- | --- | --- | --- | --- | --- | --- | --- | --- | --- | --- | --- | --- | --- | --- | --- | --- | --- |
| CC(C)N(C(=O)CC1(O)CCCCC1)C(C)C | 2% | -14% | -0.25% | -5% | 1% | -11.9% | 1% | -11% | -14.6% | -6% | 4% | 73.8% (active) | -1% | 6% | -9.25% | 0% | -9% | 1.85% |
| CC#CC#C/C=C1/C=CC(=O)O1 | 2% | 80% (active) | 27.4% | 3% | 66% | 33.5% | 1% | 62% | 42.2% | -1% | 26% | -16.8% | 3% | 59% | 13.5% | 0% | 84% (active) | 75% (active) |
| CCOc1c(N=Nc2ccccc2Cl)c(-c2ccccc2)nn1C(=S)S | -1% | 20% | 52.7% | -4% | 24% | 57.6% | -2% | -70% | 28.8% | -7% | 27% | 48.5% | 3% | 64% | 78.5% (active) | -2% | 31% | 42.9% |
| O=C(Cl)c1ccc(N=Nc2ccccc2)cc1 | 2% | 31% | 69.5% | -1% | 23% | 37% | -1% | 14% | 47.5% | 0% | 23% | 49.2% | 1% | 21% | 65.5% | 3% | 27% | 80% (active) |
| COc1cc2c(Cc3ccc(OC)c(OC)c3)[n+](Cc3ccccc3)ccc2cc1NCc1ccccc1 | 90% (active) | 98% (active) | 89% (active) | 90% (active) | 99% (active) | 92.2% (active) | 93% (active) | 99% (active) | 86% (active) | 65% | 98% (active) | 89.6% (active) | 92% (active) | 99% (active) | 81.1% (active) | 88% (active) | 99% (active) | 92.7% (active) |
| COc1cc2c(c(OC)c1OC)-c1ccc(SC)c(=O)cc1[C@@H](NC(=O)Oc1ccccc1)CC2 | 73% (active) | 31% | 54% | 24% | 29% | -0.55% | -9% | 9% | -2.45% | -12% | 13% | 1.65% | -8% | 8% | 0.9% | 20% | 43% | 12.6% |
| CC12CCC3C(CCC4CC(O)CCC43C)C1CC1C2=NOC1O (configuration not stated) | 0% | 99% (active) | 25.8% | -2% | 99% (active) | 18.2% | 0% | 99% (active) | 72.2% (active) | -8% | 99% (active) | 21% | -3% | 99% (active) | 73% (active) | -1% | 99% (active) | 56.7% |
| Cc1cc(O)c(O)cc1C/C=C/c1ccccc1 | -1% | 92% (active) | 53.2% | 1% | 97% (active) | 26.7% | 5% | 97% (active) | 51.5% | -5% | 82% (active) | 42.5% | 0% | 96% (active) | 53.2% | -10% | 96% (active) | 40.6% |
| O=[N+]([O-])c1ccc(N/N=C/CCCCCCCCCCBr)c([N+](=O)[O-])c1 | -4% | -3% | 24.8% | -2% | 1% | 10.4% | -5% | 0% | 2.4% | -4% | -6% | 9.15% | -5% | 1% | 50.3% | -1% | -2% | 21.4% |
| COc1cc(C)cc2c(-c3c(O)cc(O)c4c3C[C@H](C)N[C@H]4C)cc(-c3cc(-c4c(O)cc(O)c5c4C[C@H](C)N[C@H]5C)c4cc(C)cc(OC)c4c3O)c(O)c12 | -6% | 27% | -28.4% | -10% | -12% | -27.8% | -14% | -7% | 18.7% | 0% | 1% | 87% (active) | 0% | -23% | -48.5% | -18% | 27% | 2.7% |
| COc1ccc(-c2c3c(cc4cc5c(cc24)OCO5)C(=O)OC3)cc1OC | 26% | 96% (active) | 92.5% (active) | 30% | 96% (active) | 93.9% (active) | 57% | 96% (active) | 93.7% (active) | 16% | 87% (active) | 92.3% (active) | 51% | 97% (active) | 92.3% (active) | 62% | 96% (active) | 78.8% (active) |
| O=C(NCCCNCCCCNCCCNC(=O)c1cc(-c2ccccc2)nc2ccccc12)c1cc(-c2ccccc2)nc2ccccc12 | 49% | 98% (active) | 90.2% (active) | 25% | 99% (active) | 93.2% (active) | 34% | 99% (active) | 92.8% (active) | 30% | 98% (active) | 91.1% (active) | 33% | 64% | 92.2% (active) | 46% | 99% (active) | 90% (active) |
| CCOC(=O)Nc1nc2ccc(SC#N)cc2s1 | 8% | 85% (active) | 92.9% (active) | 1% | 81% (active) | 64.8% | 9% | 96% (active) | 79.8% (active) | 6% | 88% (active) | 57.5% | 23% | 93% (active) | 88.2% (active) | 9% | 94% (active) | 50.5% |
| Cc1ccc(/C=N/Nc2ccc([N+](=O)[O-])cc2[N+](=O)[O-])cc1 | -2% | -4% | 19.4% | -1% | -2% | -8.75% | -3% | -3% | 10.6% | -4% | -9% | 20.1% | -3% | -4% | -9.15% | -4% | -4% | -3.9% |
| O=C(O)CN(CC(=O)O)C1CCCCC1N1CC(=O)OC(=O)C1 (configuration not stated) | 35% | 35% | 74.3% (active) | 17% | 17% | 81.1% (active) | 26% | 26% | 75% (active) | 3% | 3% | 64.3% | -7% | -7% | 80.3% (active) | 25% | 25% | 76% (active) |
| CCOC(=O)c1c(C)c2c(n1C)CCc1sc(N)nc1-2 | 14% | 66% | 96% (active) | 7% | 58% | 96.8% (active) | 5% | 65% | 98.3% (active) | -1% | 26% | 43.3% | 2% | 80% (active) | 96.7% (active) | -1% | 58% | 90.2% (active) |
| c1ccc2c(c1)CCCc1cc3ccccc3nc1-2 | 27% | 96% (active) | 84.8% (active) | -30% | 98% (active) | 92.8% (active) | -1% | 96% (active) | 93% (active) | -12% | 96% (active) | 92% (active) | 18% | 97% (active) | 91.9% (active) | -36% | 96% (active) | 89.7% (active) |
| CCOC(=O)Cc1cc(=O)oc2c(CN3CCN(c4ccc(C)cc4)CC3)c(O)ccc12 | 3% | 55% | 60.8% | 3% | 77% (active) | 51.7% | -1% | 87% (active) | 38.2% | 8% | 74% (active) | 1.2% | 7% | 86% (active) | 26.8% | 3% | 81% (active) | 78.8% (active) |
| CCCCC1C(=O)N2c3ccccc3-c3ccccc3N2C1=O | -5% | 30% | 65.5% | 4% | 33% | 6.8% | -3% | 23% | 43.2% | -4% | 8% | 14.8% | 6% | 10% | 17.4% | 0% | 34% | 35% |
